Each structure is given as a SMILES string. “And” between values parts separate entries of the source, which are not always exact repeats. Equal values may be shown once. Results filed as inconclusive are left out. More than one record can exist for a structure, and the calls need not agree. The source made the active and inactive calls. Unless noted, calls come from the whole dose curve.

Assay [1] is described as follows: Nuclear factor erythroid 2-related factor 2/antioxidant responsive element (Nrf2/ARE) small molecule agonists: qHTS cell viability counter screen in human keratinocytes (AID 1919968; active = well fitted curve in the direction sought with a large enough effect in the repeat runs; an effect the other way counts as inactive or inconclusive; note: nearly all actives have a fitted effect of over 55% in size; note: potency is the fitted concentration of half-maximal effect). The procedure, abridged: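 Cells of the KeratinoSens line were plated at 1,500 per well and left for 5 h before compound transfer from DMSO stocks. After a 23 h incubation (37 C, 5% CO2), CellTiter-Fluor was added. Signal was taken as fluorescence intensity 1 h later.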

Assay [2] is described as follows: Nuclear factor erythroid 2-related factor 2/antioxidant responsive element (Nrf2/ARE) small molecule agonists: luciferase reporter gene qHTS assay in human keratinocytes (AID 1919969). Note: nearly all actives have a fitted effect of over 35% in size. Note: potency is the fitted concentration of half-maximal effect. A general note: Reporter assays use an easily measured gene product as a stand-in for the process of interest.
Assay [3] concerns the target Gonadotropin-releasing hormone receptor (Homo sapiens) (UniProt P30968). Description: Human gonadotropin-releasing hormone receptor (GnRHR) small molecule agonists, calcium flux assay in GnRHR-HEK293 cells (AID 1920063). Note: nearly all actives have a fitted effect of over 35% in size. The procedure, abridged: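 Compounds dissolved in DMSO are pin-transferred onto dye-loaded GnRHR-HEK293 cells, which were seeded 18 h before at 37 C/5% CO2. Calcium signal is read as fluorescence intensity at 1 s intervals for 3 min.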
In general terms: Calcium flux is commonly read through the fluorescence of an indicator in the cells.

Assay [4] concerns the target KiSS-1 receptor (Homo sapiens) (UniProt Q969F8). Description: Human kisspeptin (KISS1R) small molecule agonists, calcium flux assay in KISS1R-HEK293 cells (AID 1920064; active = well fitted curve in the direction sought with a large enough effect in the repeat runs; an effect the other way counts as inactive or inconclusive). The method in brief:
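Cell line: HEK293, stable human KISS1R. Dye loading 1 h at 37 C after 18 h culture. Read: kinetic fluorescence, 480/540 nm, 3 min at 1 s intervals.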

The nature of assay [5]: G protein-coupled receptor (GPCR) small molecule agonists, calcium flux assay: HEK293 wild type cell line counter screen (AID 1920065). The procedure, abridged:
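Tox21 10K compounds, 15 concentrations each in triplicate, pin-transferred in DMSO onto dye-loaded cells; kinetic read at 480/540 nm for 3 min, 1 s intervals.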

The nature of assay [6]: p53 small molecule agonists, cell-based qHTS assay with rat liver microsomes (AID 1963578). The method in brief:
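p53RE-bla cells were exposed to compounds together with rat liver microsomes (0.5 mg/mL final) and NADPH (0.5 mg/mL final) for 16 h at 37 C, then read by LiveBLAzer beta-lactamase fluorescence after 2 h at room temperature.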
A general note: Quantitative high-throughput screening tests each substance at several concentrations.

Assay [7] can be described thus: p53 small molecule agonists, cell-based qHTS assay with human liver microsomes: qHTS cell viability counter screen (AID 1963579). Note: nearly all actives have a fitted effect of over 45% in size. Note: potency is the fitted concentration of half-maximal effect. The procedure, abridged:
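p53RE-bla cells (4,000/well) were pre-incubated 5 h at 37 C, then given compounds in DMSO plus human liver microsomes (0.5 mg/mL final) and NADPH (0.5 mg/mL final) for 16 h at 37 C. Viability was read by CellTiter-Glo luminescence.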

Assay [8] can be described thus: p53 small molecule agonists, cell-based qHTS assay with rat liver microsomes: qHTS cell viability counter screen (AID 1963580). Note: nearly all actives have a fitted effect of over 45% in size. Note: potency is the fitted concentration of half-maximal effect. The procedure, abridged: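 Luminescent ATP readout (CellTiter-Glo, 30 min at room temperature) reports viability of p53RE-bla HCT-116 cells after 16 h at 37 C with test compounds under metabolic activation by rat liver microsomes and NADPH at 0.5 mg/mL final each.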

A short description of assay [9]: p53 small molecule agonists, cell-based qHTS assay: qHTS cell viability counter screen (AID 1963581). Note: nearly all actives have a fitted effect of over 45% in size. Note: potency is the fitted concentration of half-maximal effect. The procedure, abridged:
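ATP content measured by luminescence in HCT-116 p53RE-bla cells treated 16 h at 37 C, same wells as the reporter screen.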

Assay [10] is described as follows: p53 small molecule agonists, cell-based qHTS assay (AID 1963582; active = well fitted activation curve with a large enough effect in the signal ratio in the repeat runs, not every such curve was filed as active; the % refers to the signal ratio). The procedure, abridged:
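16 h compound exposure (37 C) of p53 response element–bla cells, preceded by 5 h recovery at 37 C/5% CO2; read-out via LiveBLAzer B/G FRET substrate, 2 h RT, fluorescence intensity.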

The target of assay [11] is 5-hydroxytryptamine receptor 2A (Homo sapiens) (UniProt P28223). Nature of the assay: 5-hydroxytryptamine receptor 2A (HTR2A) small molecule antagonists, cell-based qHTS assay (AID 1963586). Note: nearly all actives have a fitted effect of over 45% in size. The method in brief:
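CHO cells stably expressing human HTR2A were plated for 18 h at 37 C, then loaded with calcium dye for 1 h. Compounds were preincubated 5 min at room temperature before DOI (4 nM solution) was added. Kinetic fluorescence was read for 3 min.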

Assay [12] shares this target. Description: 5-hydroxytryptamine receptor 2A (HTR2A) small molecule agonists, cell-based qHTS assay (AID 1963587). Note: nearly all actives have a fitted effect of over 30% in size. Note: potency is the fitted concentration of half-maximal effect. The procedure, abridged:
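HTR2A-CHO cells, plated 18 h at 37 C/5% CO2, dye-loaded 1 h at 37 C; compounds in DMSO added by pin tool (agonist mode). Intracellular calcium flux read as kinetic fluorescence on FDSS over 2 min at 1 s intervals.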

Assay [13] concerns the target Muscarinic acetylcholine receptor M1 (Homo sapiens) (UniProt P11229). Nature of the assay: Cholinergic receptor muscarinic 1 (CHRM1) small molecule antagonists, cell-based qHTS assay (AID 1963588). Note: nearly all actives have a fitted effect of over 40% in size. The procedure, abridged: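 Compounds were tested at 15 concentrations in three independent runs. Dye-loaded CHRM1-CHO cells were exposed 5 min at room temperature before stimulation by acetylcholine added at 50nM. Intracellular calcium was read kinetically on FDSS for 3 min.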

Assay [14] has the same target. Description: Cholinergic receptor muscarinic 1 (CHRM1) small molecule agonists, cell-based qHTS assay (AID 1963589). Note: nearly all actives have a fitted effect of over 35% in size. Note: potency is the fitted concentration of half-maximal effect. The procedure, abridged:
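Homogeneous fluorescence calcium flux, agonist mode. Human M1-expressing CHO cells; compound dosed at 15 concentrations, three independent runs; signal sampled every 1 sec.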

The target in assay [15] is Beta-2 adrenergic receptor (Homo sapiens) (UniProt P07550). Nature of the assay: Adrenergic beta2 receptor (ADRB2) small molecule antagonists, cell-based qHTS assay (AID 1963592). Note: nearly all actives have a fitted effect of over 50% in size. Note: potency is the fitted concentration of half-maximal effect. The method in brief: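 Assay format: CHO-ADRB2 cells, 18-20hr seeding at 37C/5% CO2, then compound plus 1nM isoproterenol agonist mix for 0.5hr RT. Homogeneous time-resolved fluorescence cAMP detection after 1hr, expressed as 665/615 nm ratio.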

Assay [16] addresses D(2) dopamine receptor (Homo sapiens) (UniProt P14416). Nature of the assay: Dopamine D2 receptor (DRD2) small molecule agonists, cell-based qHTS assay (AID 1963594). Note: nearly all actives have a fitted effect of over 35% in size. The procedure, abridged: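 HEK293 cells stably expressing DRD2 were cultured 24 h at 37 C, then given Ro20-1724 (0.1 mM final) and compounds for 10 min at room temperature. NKH477 (200nM) was then added for 30 min. cAMP was read by HTRF.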

Assay [17] shares this target. Description: Dopamine D2 receptor (DRD2) small molecule antagonists, cell-based qHTS assay (AID 1963595; active = well fitted inhibition curve with a large enough effect in the signal ratio in the repeat runs, with a control signal flat; the % refers to the signal ratio; note: potency is the fitted concentration of half-maximal effect). The method in brief: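 Readout: HTRF cAMP, cAMP-d2 competing with cellular cAMP for anti-cAMP cryptate, read after 1 h. Cells: DRD2-HEK293. Conditions: 0.1 mM Ro20-1724, 12 nM quinpirole, 200 nM NKH477, 30 min RT.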
A short description of assay [18]: cAMP Responsive Elements (CRE) small molecule agonists, cell-based qHTS assay (AID 1963590). The method in brief: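 HEK 293T cells stably bearing CRE-bla were plated at 2,000 cells per well and rested 18 h. Compounds, positive controls or DMSO were added for 3 h at 37 C. LiveBLAzer B/G substrate was then loaded for 2 h at room temperature.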
Assay [19] in a line: cAMP Responsive Elements (CRE) small molecule antagonists, cell-based qHTS assay (AID 1963591; active = well fitted inhibition curve with a large enough effect in the signal ratio in the repeat runs, not every such curve was filed as active; the % refers to the signal ratio). The procedure, abridged: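 First, CRE-bla HEK293T cells settled 18 h at 37 C. Next, compound and 0.25 uM final NKH477 were applied for 3 h. Last, LiveBLAzer B/G substrate was loaded for 2 h at room temperature.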
For assay [20], the target named is Beta-2 adrenergic receptor (Homo sapiens) (UniProt P07550). Nature of the assay: Adrenergic beta2 receptor (ADRB2) small molecule agonists, cell-based qHTS assay (AID 1963593).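 Note: CHO cells stably overexpressing human ADRB2.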 The procedure, abridged:
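CHO cells stably over-expressing ADRB2 were plated overnight at 37C, then dosed with compounds plus a stimulation mix containing 100uM IBMX and 25uM Ro-20-1724 for 0.5hr at room temperature. cAMP was measured by HTRF competition, 1hr.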

Gonadotropin-releasing hormone receptor (Homo sapiens), sequence (P30968 whole entry, looked up): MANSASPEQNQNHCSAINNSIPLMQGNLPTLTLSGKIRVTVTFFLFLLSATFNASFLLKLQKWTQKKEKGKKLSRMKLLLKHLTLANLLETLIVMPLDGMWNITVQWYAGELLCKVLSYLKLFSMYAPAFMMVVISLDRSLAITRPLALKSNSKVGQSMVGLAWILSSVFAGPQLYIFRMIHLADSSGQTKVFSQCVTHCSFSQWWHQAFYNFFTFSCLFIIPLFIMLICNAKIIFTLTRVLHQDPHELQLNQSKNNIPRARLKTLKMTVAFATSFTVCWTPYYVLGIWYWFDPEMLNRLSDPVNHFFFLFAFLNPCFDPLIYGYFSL
5-hydroxytryptamine receptor 2A (Homo sapiens), sequence (P28223 whole entry, looked up): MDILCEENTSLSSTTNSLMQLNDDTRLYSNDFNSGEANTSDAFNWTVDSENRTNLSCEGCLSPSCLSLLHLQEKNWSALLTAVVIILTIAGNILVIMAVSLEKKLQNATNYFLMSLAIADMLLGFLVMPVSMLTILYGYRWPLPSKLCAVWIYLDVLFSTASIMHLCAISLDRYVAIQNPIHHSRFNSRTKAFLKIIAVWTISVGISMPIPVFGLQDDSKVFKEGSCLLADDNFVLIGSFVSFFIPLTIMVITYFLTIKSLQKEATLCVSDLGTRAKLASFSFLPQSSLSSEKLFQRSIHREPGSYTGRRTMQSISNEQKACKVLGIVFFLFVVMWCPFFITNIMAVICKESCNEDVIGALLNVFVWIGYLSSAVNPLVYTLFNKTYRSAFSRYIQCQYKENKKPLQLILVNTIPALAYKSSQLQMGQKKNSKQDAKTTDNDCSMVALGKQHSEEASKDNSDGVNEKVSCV
Muscarinic acetylcholine receptor M1 (Homo sapiens), sequence (P11229 whole entry, looked up): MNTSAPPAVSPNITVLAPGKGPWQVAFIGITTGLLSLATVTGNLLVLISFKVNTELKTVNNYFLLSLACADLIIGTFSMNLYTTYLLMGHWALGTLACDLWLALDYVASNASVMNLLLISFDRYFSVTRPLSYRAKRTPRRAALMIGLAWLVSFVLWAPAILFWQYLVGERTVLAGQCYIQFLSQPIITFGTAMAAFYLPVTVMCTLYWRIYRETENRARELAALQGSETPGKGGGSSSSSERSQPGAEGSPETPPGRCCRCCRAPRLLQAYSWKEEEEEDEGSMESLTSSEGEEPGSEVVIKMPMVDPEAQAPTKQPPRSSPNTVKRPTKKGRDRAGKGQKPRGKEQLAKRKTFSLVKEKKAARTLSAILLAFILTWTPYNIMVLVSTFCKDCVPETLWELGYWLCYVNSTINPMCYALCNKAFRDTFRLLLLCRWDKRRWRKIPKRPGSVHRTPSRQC
KiSS-1 receptor (Homo sapiens), sequence (Q969F8 whole entry, looked up): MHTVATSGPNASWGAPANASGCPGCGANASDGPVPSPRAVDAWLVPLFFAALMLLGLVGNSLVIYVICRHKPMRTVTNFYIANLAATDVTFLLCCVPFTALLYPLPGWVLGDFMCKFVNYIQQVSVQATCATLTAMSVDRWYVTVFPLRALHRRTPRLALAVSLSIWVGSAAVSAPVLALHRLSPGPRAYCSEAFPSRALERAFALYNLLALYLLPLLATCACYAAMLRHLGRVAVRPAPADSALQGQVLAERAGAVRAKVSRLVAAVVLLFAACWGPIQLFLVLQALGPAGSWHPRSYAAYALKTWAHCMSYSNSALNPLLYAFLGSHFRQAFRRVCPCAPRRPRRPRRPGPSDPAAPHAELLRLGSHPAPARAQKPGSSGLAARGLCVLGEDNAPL
Beta-2 adrenergic receptor (Homo sapiens), sequence (P07550 whole entry, looked up): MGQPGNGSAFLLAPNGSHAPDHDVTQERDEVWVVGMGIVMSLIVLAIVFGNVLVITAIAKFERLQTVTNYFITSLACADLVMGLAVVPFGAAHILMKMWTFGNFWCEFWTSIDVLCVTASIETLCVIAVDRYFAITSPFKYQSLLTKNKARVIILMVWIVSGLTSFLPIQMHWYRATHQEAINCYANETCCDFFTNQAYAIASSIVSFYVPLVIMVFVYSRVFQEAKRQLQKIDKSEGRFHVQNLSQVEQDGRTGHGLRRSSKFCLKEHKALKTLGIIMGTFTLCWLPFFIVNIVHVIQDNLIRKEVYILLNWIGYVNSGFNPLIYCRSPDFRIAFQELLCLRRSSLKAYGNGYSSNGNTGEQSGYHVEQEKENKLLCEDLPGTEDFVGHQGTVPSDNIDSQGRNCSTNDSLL
D(2) dopamine receptor (Homo sapiens), sequence (P14416 whole entry, looked up): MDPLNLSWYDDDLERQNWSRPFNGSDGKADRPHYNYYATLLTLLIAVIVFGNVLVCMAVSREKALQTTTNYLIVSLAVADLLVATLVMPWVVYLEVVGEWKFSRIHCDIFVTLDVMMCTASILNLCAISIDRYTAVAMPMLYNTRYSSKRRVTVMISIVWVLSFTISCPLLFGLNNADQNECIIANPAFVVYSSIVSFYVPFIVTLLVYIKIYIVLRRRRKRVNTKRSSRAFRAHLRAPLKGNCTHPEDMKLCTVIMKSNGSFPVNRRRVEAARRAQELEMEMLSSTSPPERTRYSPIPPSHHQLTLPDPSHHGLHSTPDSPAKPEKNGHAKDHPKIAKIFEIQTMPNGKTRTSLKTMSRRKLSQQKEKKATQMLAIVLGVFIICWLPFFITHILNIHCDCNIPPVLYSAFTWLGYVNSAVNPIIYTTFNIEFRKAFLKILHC

As to `Oc1cc(Cl)ccc1Oc1ccc(Cl)cc1Cl`, the Potency in assay [1] was 22.2 µM (active) and 29.8 µM (active); in [7], 16.6 µM (active) and inactive; in [8], 37.2 µM (active) and inactive; in assay [9], 26.3 µM (active); in assay [12], 35.5 µM (active); in assay [15], 52.6 µM (active). In [17], the Potency was 55.8 µM (active). The Potency entry in assay [2], in assay [3], in [4], in assay [5], in [6] and in assay [10] was “inactive” in each case. Moreover, the Potency entry in assay [11], in assay [13], in assay [14] and in assay [16] was “inactive” throughout.
Regarding `COP(=S)(OC)Oc1ccc(Sc2ccc(OP(=S)(OC)OC)cc2)cc1`, the Potency entry in assay [1], in assay [2], in assay [3], in [4], in [5] and in [7] was “inactive” throughout. Besides, the Potency result in assay [8], in [9], in [10], in [11], in assay [12] and in [18] was “inactive” each time. In addition, the Potency entry in assay [19], in [15], in assay [16] and in [17] was “inactive” throughout.
As for `CCOP(=S)(OCC)SCn1c(=O)oc2cc(Cl)ccc21`, the Potency entry in assay [1], in assay [3], in assay [4], in assay [5], in assay [7] and in assay [8] was “inactive” each time. The Potency entry in assay [9], in assay [10], in assay [13], in assay [14], in assay [15] and in [16] was “inactive” each time. The Potency entry in [17] was “inactive”. In assay [2], the Potency is 32.9 µM (active) and 61.1 µM (active).
Regarding `COP(=S)(OC)Oc1ccc([N+](=O)[O-])cc1`, the Potency result in [1], in assay [2], in assay [3], in assay [4], in assay [5] and in assay [7] was “inactive” throughout. For the same compound, the Potency entry in assay [8], in assay [9], in assay [10], in assay [11], in assay [12] and in assay [13] was “inactive” in each case. The Potency result in assay [14], in [18], in assay [19], in assay [15], in assay [20] and in [16] was “inactive” each time. The Potency entry in [17] is “inactive”.
Turning to `CCC[N+]1(C)CCCC1`, the Potency entry in [1], in [2], in assay [3], in assay [4], in assay [5] and in assay [7] was “inactive” in each case. Further, the Potency entry in assay [8], in assay [9], in [11], in assay [12], in assay [13] and in assay [18] was “inactive” each time. The Potency result in [19], in [15], in [20], in assay [16] and in assay [17] was “inactive” each time. Besides, the Potency result in assay [14] was “inactive and 24.3 µM (active) and 21.9 µM (active)”.
For the compound `CCOS(=O)(=O)OCC`, the Potency result in assay [1], in assay [3], in [4], in assay [5], in [7] and in assay [8] was “inactive” throughout. In addition, the Potency result in assay [9], in assay [10], in [11], in [12], in assay [13] and in assay [18] was “inactive” each time. For the same compound, the Potency result in assay [19], in [15], in assay [16] and in assay [17] was “inactive” throughout. Also, in assay [2], the Potency was 68.7 µM (active) and inactive.
For the compound `CC(C)(c1ccccc1)c1ccc(O)c(C(C)(C)c2ccccc2)c1`, the Potency is 13.6 µM (active) and 30.6 µM (active) in assay [1]; “inactive and 7.7 µM (active)” in assay [2]; 40.4 µM (active) and inactive in [7]; 54 µM (active) in [17]. Moreover, the Potency result in assay [3], in assay [4], in assay [5], in assay [6], in assay [11] and in [12] was “inactive” in each case. Besides, the Potency entry in [13], in [14] and in [16] was “inactive” each time.
Take `CCCCCCCCC(=O)NCc1ccc(O)c(OC)c1`: the Potency result in assay [1], in assay [2], in assay [3], in [4], in assay [5] and in assay [7] was “inactive” throughout. The Potency result in assay [8], in assay [9], in [11], in assay [12], in [13] and in assay [14] was “inactive” in each case. Further, the Potency entry in assay [18], in assay [19], in assay [15], in assay [20] and in [17] was “inactive” each time.

Values taken from PubChem BioAssay (Tox21).
